In PubChem BioAssay (NCATS):
Values joined by “and” are separate entries in the source; they are usually repeats but may differ in a detail not shown here. Identical values can stand only once. Records with an inconclusive call do not appear. Active and inactive are the calls of the source. Unless noted, calls come from the whole dose curve; as a rule, active = well fitted curve in the direction sought with a large enough effect; inconclusive = small, poorly fitted or top-dose-only effect, or another doubt; inactive = no such curve, though single readings can be large; an effect the other way counts as inactive or inconclusive.

Key:
[1] = Cell Viability - BJ (AID 421; calls by dose curve;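 note: potency is the fitted concentration of half-maximal effect; cells exposed to compound for 40 hours at 37 °C before readout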); details: BJ fibroblast viability, qHTS
Method in brief: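 Cytotoxicity in human BJ foreskin fibroblasts is scored as loss of cellular ATP after a 40-hour exposure, measured by luciferase luminescence. Controls are DMSO and 100 uM tamoxifen.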

[2] = Cell Viability - Jurkat (AID 426;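 active = dose-dependent loss of cell ATP signal giving a full or clear fitted curve, ranked by lower potency value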; note: potency is the fitted concentration of half-maximal effect); details: qHTS
Method in brief: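 Jurkat (Clone E6-1) cells, 5000/well in complete medium, exposed to compounds for 40 hr at 37C; intracellular ATP measured by CellTiter-Glo luminescence after 20 min at room temperature. AC50 from Hill fits.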

[3] = Cell Viability - Hek293 (AID 427;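 active = compounds whose dose-response curve shows a full or clear partial loss of cell viability, called from curve shape rather than a numeric limit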;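 note: potency is the fitted concentration of half-maximal effect; cells exposed to compound for 40 hours at 37 °C before reading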); details: qHTS
Method in brief: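 qHTS, human embryonic kidney (adenovirus-transformed) cells; 40 hr cpd, 37 °C; CellTiter-Glo ATP luminescence. Norm: DMSO = 0, 100 uM tamoxifen = 100% inhibition. Hill-fit AC50.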

[4] = Cell Viability - HepG2 (AID 433; calls by dose curve;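 note: potency is the fitted concentration of half-maximal effect; potency for ATP loss meaning cytotoxicity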); details: qHTS
Method in brief: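 In this qHTS format, a 40 h, 37 °C compound incubation of HepG2 cells in complete medium precedes a 20 min CellTiter-Glo step at room temperature. Tamoxifen and doxorubicin serve as positive controls; Hill-equation fits yield AC50.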

[5] = Cell Viability - MRC5 (AID 434; calls by dose curve;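 note: potency is the fitted concentration of half-maximal effect; potency reflects cytotoxicity seen as loss of intracellular ATP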); details: MRC5 lung fibroblast viability, qHTS
Method in brief: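 MRC5 normal human lung fibroblasts, 1500 cells/well, exposed to compound for 40 hr at 37 C. Cellular ATP was read by CellTiter-Glo luminescence; data normalized to DMSO and 100 uM tamoxifen, with AC50 from Hill fits.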

[6] = Cell Viability - Mesenchymal (AID 546); details: mesenchymal cells viability, qHTS; series mostly up to 91.7 µM;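 note: cells exposed to compound for 40 hours before reading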
Method in brief: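 Human kidney mesenchymal cells from normal renal glomeruli, 1000 cells/well, rested 5 hr at 37 °C, then treated 40 hr at 37 °C in complete medium. Cellular ATP read by CellTiter-Glo luminescence; AC50 from Hill-equation fits.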

[7] = Cellular Toxicity (caspase-3) HepG2 (AID 654); details: HepG2 caspase-3 activation, luminescence, 0% = DMSO only, 100% = tamoxifen; series mostly up to 92.2 µM;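 note: cells exposed to compound for 16 hours before reading; 0% = DMSO alone and 100% = caspase signal from 100 µM tamoxifen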
Method in brief: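 HepG2 cells (1500/well) were treated 16 h at 37 °C in complete medium, then caspase 3/7 activity was read by Caspase-Glo luminescence. Data were normalized to DMSO and 100 uM tamoxifen; AC50 came from Hill-equation fits of qHTS concentration-response.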

[8] = Cellular Toxicity (caspase-3) HUV-EC-C (AID 656); details: HUV-EC-C cells, caspase-3 activation (apoptosis), vehicle = 0, 100 µM tamoxifen = 100%; series mostly up to 92.2 µM
Method in brief: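 Concentration-dependent caspase 3/7 induction was assessed in HUV-EC-C cells exposed for 16 hours. Data scaled between DMSO and tamoxifen (100 uM) controls.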

[9] = Cellular Toxicity (caspase-3) BJ (AID 658); details: BJ fibroblasts, luminescence, normalized: DMSO 0%, staurosporine 100%; series mostly up to 91.7 µM
Method in brief: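 BJ human foreskin fibroblasts, 1000 cells/well, treated 16 hours at 37 °C in complete medium; caspase 3/7 activity by Caspase-Glo luminescence after 1 hr at room temperature. Normalized to DMSO and 10 uM staurosporine; AC50 from Hill fits.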

[10] = Cellular Toxicity (caspase-3) MRC-5 (AID 659); details: MRC-5 cells, luminescence, normalized: DMSO 0%, 10 µM staurosporine 100%; series mostly up to 91.7 µM
Method in brief: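 MRC-5 human normal lung fibroblasts, 1500 cells/well, treated 16 h at 37 °C in complete medium. Caspase 3/7 measured by Caspase-Glo luminescence after 1 h at room temperature. Normalized to DMSO and 10 uM staurosporine; AC50 from Hill fit.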

[11] = Cellular Toxicity (caspase-3) SK-N-SH (AID 661); details: SK-N-SH caspase-3 activation, qHTS; series mostly up to 91.7 µM
Method in brief: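 Human SK-N-SH neuroblastoma cells, 1500/well, were exposed to compounds for 16 hours at 37 °C. Caspase-Glo 3/7 luminescence was normalized to DMSO (basal) and 10 uM staurosporine (100%), and AC50 came from a Hill fit.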

[12] = Cellular Toxicity (caspase-3) Hek293 (AID 664); details: HEK293 caspase-3 activation, DMSO = 0%, 100 µM tamoxifen = 100%; at 92.2 µM (top of the series);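 note: cells exposed to compound for 16 h at 37 °C before readout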
Method in brief: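 HEK293 cells in complete medium treated 16 h at 37 °C, then Caspase-Glo 3/7 luminescence read after 20 min at room temperature. Normalized to DMSO and 100 uM tamoxifen; AC50 from Hill fit of concentration-response.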

[13] = MultiTox-Fluor Cytotoxicity Assay - LYMP1-001 - Dead Cells (AID 946); details: LYMP1-001 lymphoblastoid cells, dead-cell protease fluorescence; series mostly up to 92.2 µM
Method in brief: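 Seed 2500 LYMP1-001 cells/well, incubate 5 hr at 37 C; add compound, 16 hr at 37 C; add MultiTox-Fluor reagent, 60 min RT; read dead-cell fluorescence Ex/Em=485/520. Normalize to DMSO and 15 uM tetraoctylammonium bromide.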

[14] = Cell Viability - LYMP1-002 - Assay at 16 hr (AID 948); details: LYMP1-002 lymphoblastoid cell viability; series mostly up to 92.2 µM;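 note: 0% = DMSO alone and full effect = 92 µM tetraoctylammonium bromide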
Method in brief: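 In this qHTS, lymphoblastoid LYMP1-002 cells (human) receive compounds for 16 hr at 37 C. Viability is taken from CellTiter-Glo ATP luminescence, and AC50 derives from standard Hill fits.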

[15] = MultiTox-Fluor Cytotoxicity Assay - LYMP1-002 - Live Cells (AID 955); details: LYMP1-002 lymphoblastoid live-cell protease fluorescence viability; series mostly up to 46.1 µM; note: % is set by controls: 0 for no effect and ±100 for the full control effect
Method in brief: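 Human lymphoblastoid LYMP1-002 cells, 2500/well, treated 16 h at 37 C in complete medium. Live-cell protease activity via GF-AFC fluorescence (Ex/Em 405/510) after 60 min reagent incubation; AC50 from Hill fits.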

[16] = MultiTox-Fluor Cytotoxicity Assay - LYMP1-003 - Dead Cells (AID 961); details: LYMP1-003 lymphoblastoid cells, dead-cell protease fluorescence; series mostly up to 92.2 µM; note: nearly all actives have a fitted effect of over 70% in size
Method in brief: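 LYMP1-003 lymphoblastoid, 2500 cells/well, 5 hr settle then 16 hr cpd at 37 C; MultiTox-Fluor reagent 60 min RT; Ex/Em 485/520 dead-cell signal; norm. DMSO = 0%, 15 uM tetraoctylammonium bromide = 100%; Hill AC50.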

[17] = Cell Viability - LYMP2-016 (AID 984); details: LYMP2-016 lymphoblastoid cell viability, qHTS; series mostly up to 92.2 µM; note: % is set by controls: 0 for no effect and ±100 for the full control effect; nearly all actives have a fitted effect of over 55% in size
Method in brief: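 Concentration-dependent ATP depletion measured in LYMP2-016 lymphoblastoid cells, 24 h, 37 C; luciferase-based luminescent detection; Hill-equation AC50.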

[18] = Cell Viability - LYMP2-026 (AID 989); details: LYMP2-026 lymphoblastoid cell viability, qHTS; series mostly up to 92.2 µM; note: % is set by controls: 0 for no effect and ±100 for the full control effect; nearly all actives have a fitted effect of over 50% in size
Method in brief: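 Human lymphoblastoid LYMP2-026 cells, 2500/well, exposed to compound 24 h at 37 C in complete medium. Viability as intracellular ATP by CellTiter-Glo luminescence; AC50 from Hill fits of qHTS concentration-response.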

[19] = qHTS Assay for Identification of Small Molecule Inducers of Hypoxia Response (AID 2120; active = well fitted curve in the direction sought with a large enough effect in the signal ratio, with a control signal flat, not every such curve was filed as active; the % refers to the signal ratio; note: 0% is about no effect); details: hypoxia response reporter cells, beta-lactamase ratio readout; series mostly up to 104 µM
Method in brief: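 HRE-bla ME-180 cells in Opti-MEM with 0.5% dialyzed FBS, pre-plated 4-5 h, then compound titration for 17 h at 37 degrees Celsius. CCF4 loaded 2.5 h at room temperature; 460/530 nm ratio gave %Activity and AC50 for induction.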

[20] = target: Peroxisome proliferator-activated receptor alpha (Homo sapiens) (UniProt Q07869); experiment: qHTS assay for small molecule agonists of the peroxisome proliferator-activated receptor alpha (PPARalpha) signaling pathway (AID 651778); details: PathHunter PPARalpha complementation, chemiluminescence, 6 h; stronger effect = higher value; note: % of control where 0% means no effect
Sequence of Peroxisome proliferator-activated receptor alpha (Homo sapiens) (Q07869 whole entry, looked up, the tested form may be a part): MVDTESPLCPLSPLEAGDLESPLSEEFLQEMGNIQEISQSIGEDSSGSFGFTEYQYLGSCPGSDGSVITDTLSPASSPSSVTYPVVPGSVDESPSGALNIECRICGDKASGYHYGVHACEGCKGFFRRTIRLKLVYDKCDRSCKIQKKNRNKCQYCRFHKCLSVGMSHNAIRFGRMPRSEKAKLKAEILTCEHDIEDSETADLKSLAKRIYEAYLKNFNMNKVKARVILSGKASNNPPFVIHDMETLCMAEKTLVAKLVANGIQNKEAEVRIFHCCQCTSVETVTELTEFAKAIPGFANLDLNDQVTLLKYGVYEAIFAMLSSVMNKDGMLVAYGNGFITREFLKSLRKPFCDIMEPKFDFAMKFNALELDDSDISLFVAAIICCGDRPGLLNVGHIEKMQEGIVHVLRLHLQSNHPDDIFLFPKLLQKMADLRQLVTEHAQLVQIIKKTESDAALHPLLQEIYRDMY
Method in brief: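 Enzyme-fragment complementation assay in which ligand-bound PPARalpha translocates and forms an active enzyme that generates chemiluminescence. Cells were plated overnight, exposed to compound for 6 hr at 37 C, and then given detection reagent for 60 min at room temperature.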

CCCCC#N
inactive: Potency [1] > 92 µM | Potency [2] > 92 µM | Potency [3] > 92 µM | Potency [4] > 92 µM | Potency [5] > 92 µM | Potency [6] | outcome [7] | outcome [8] | outcome [9] | outcome [10] | Potency [11] | caspase-3 activation [12] -1.9% | outcome [13] | outcome [14] | outcome [15] | Potency [16] | Potency [17] | Potency [18] | Potency [19] | max response [20] -3.73%

Nc1cc(Cl)ccc1Cl
inactive: Potency [1] > 92 µM | Potency [2] > 92 µM | Potency [3] > 92 µM | Potency [4] > 92 µM | Potency [5] > 92 µM | Potency [6] | outcome [7] | outcome [8] | outcome [9] | outcome [10] | Potency [11] | caspase-3 activation [12] -0.435% | outcome [13] | outcome [14] | outcome [15] | Potency [16] | Potency [17] | Potency [18] | Potency [19] | max response [20] -1.24%

Cc1cccc(N)c1C
inactive: Potency [1] > 92 µM | Potency [2] > 92 µM | Potency [3] > 92 µM | Potency [4] > 92 µM | Potency [5] > 92 µM | Potency [6] | outcome [7] | outcome [8] | outcome [9] | outcome [10] | Potency [11] | caspase-3 activation [12] 1.27% | outcome [13] | outcome [14] | outcome [15] | Potency [16] | Potency [17] | Potency [18] | Potency [19] | max response [20] -1.4%

Cc1ccc(N)cc1Cl
inactive: Potency [1] > 92 µM | Potency [2] > 92 µM | Potency [3] > 92 µM | Potency [4] > 92 µM | Potency [5] > 92 µM | Potency [6] | outcome [7] | outcome [8] | outcome [9] | outcome [10] | Potency [11] | caspase-3 activation [12] 0.465% | outcome [13] | outcome [14] | outcome [15] | Potency [16] | Potency [17] | Potency [18] | Potency [19] | max response [20] 3.75%

Clc1ccc(C(Cl)(Cl)Cl)c(Cl)c1
inactive: Potency [1] > 92 µM | Potency [2] > 92 µM | Potency [3] > 92 µM | Potency [4] > 92 µM | Potency [5] > 92 µM | Potency [6] | outcome [7] | outcome [8] | outcome [9] | outcome [10] | Potency [11] | caspase-3 activation [12] 0.186% | outcome [13] | outcome [14] | outcome [15] | Potency [16] | Potency [17] | Potency [18] | Potency [19] | max response [20] -0.345%

CC(C)OC(=O)Cc1ccccc1
inactive: Potency [1] > 92 µM | Potency [2] > 92 µM | Potency [3] > 92 µM | Potency [4] > 92 µM | Potency [5] > 92 µM | Potency [6] | outcome [7] | outcome [8] | outcome [9] | outcome [10] | Potency [11] | caspase-3 activation [12] 0.719% | outcome [13] | outcome [14] | outcome [15] | Potency [16] | Potency [17] | Potency [18] | Potency [19] | max response [20] 0.38%

OCCCCO
inactive: Potency [1] > 92 µM | Potency [2] > 92 µM | Potency [3] > 92 µM | Potency [4] > 92 µM | Potency [5] > 92 µM | Potency [6] | outcome [7] | outcome [8] | outcome [9] | outcome [10] | Potency [11] | caspase-3 activation [12] -2.02% | outcome [13] | outcome [14] | outcome [15] | Potency [16] | Potency [17] | Potency [18] | Potency [19] | max response [20] -0.393%

Clc1ccc(Cl)c(Cl)c1
inactive: Potency [1] > 92 µM | Potency [2] > 92 µM | Potency [3] > 92 µM | Potency [4] > 92 µM | Potency [5] > 92 µM | Potency [6] | outcome [7] | outcome [8] | outcome [9] | outcome [10] | Potency [11] | caspase-3 activation [12] 0.169% | outcome [13] | outcome [14] | outcome [15] | Potency [16] | Potency [17] | Potency [18] | Potency [19] | max response [20] -1.44% and -3.32%

CC(C)CON=O
inactive: Potency [1] > 92 µM | Potency [2] > 92 µM | Potency [3] > 92 µM | Potency [4] > 92 µM | Potency [5] > 92 µM | Potency [6] | outcome [7] | outcome [8] | outcome [9] | outcome [10] | Potency [11] | caspase-3 activation [12] 0.719% | outcome [13] | outcome [14] | outcome [15] | Potency [16] | Potency [17] | Potency [18] | Potency [19] | max response [20] -1.42%

CN=C=O
inactive: Potency [1] > 92 µM | Potency [2] > 92 µM | Potency [3] > 92 µM | Potency [4] > 92 µM | Potency [5] > 92 µM | Potency [6] | outcome [7] | outcome [8] | outcome [9] | outcome [10] | Potency [11] | caspase-3 activation [12] 1.04% | outcome [13] | outcome [14] | outcome [15] | Potency [16] | Potency [17] | Potency [18] | Potency [19] | max response [20] 1.15%

C=CCCl
inactive: Potency [1] > 92 µM | Potency [2] > 92 µM | Potency [3] > 92 µM | Potency [4] > 92 µM | Potency [5] > 92 µM | Potency [6] | outcome [7] | outcome [8] | outcome [9] | outcome [10] | Potency [11] | caspase-3 activation [12] 0.123% | outcome [13] | outcome [14] | outcome [15] | Potency [16] | Potency [17] | Potency [18] | Potency [19] | max response [20] -5.35%
